Source: PubChem BioAssay (National Center for Advancing Translational Sciences (NCATS))
This is one part of a sample in which hits are shown more often than they occur.
Pf Dd2 growth = inhibitors of Plasmodium falciparum Dd2 growth; AID 1347417; Potency, µM (titrated, usually from 28.9 µM), inactives show at the highest dose activity, negative = inhibition, most hits filed as inhibitors; P. falciparum Dd2 growth, SYBR Green, 72 h; 120,000 tested, 4.3% active; active means well fitted inhibition curve with a large enough effect;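 further: plate controls were DMSO vehicle for no effect and reference drug for full effect; nearly all actives have a fitted effect of over 65% in size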
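Infected erythrocytes (Dd2, 0.3% parasitemia, 2.5% hematocrit final) are added to compound in RPMI-1640/Albumax II medium, grown 72 h at 37C in low oxygen, then lysed with saponin/Triton-X containing SYBR Green and read by fluorescence.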
The depositor's hits bear a star; i = inactive; [ ] = remark or other dose. Potency means the concentration at half of the fitted maximal effect.

SMILES | Pf Dd2 growth
CCC(Sc1nc2c(sc3ccccc32)c(=O)n1CCc1ccc(OC)c(OC)c1)C(=O)N(CC)CC (centres undefined) | 3.98µM*
O=C(Cn1ccc(=O)[nH]c1=O)N1CCCC(c2[nH]ncc2-c2ccc(F)cc2)C1 (centres undefined) | 8.3%
CCCOCC(=O)N1CCCC(c2cc(N3CCOCC3)nc(C)n2)C1 (centres undefined) | 7.1%
O=C(c1ccc2nccnc2c1)N1CCn2nc(Cc3ccccc3)cc2C1 | -18.8%
Cc1cnc(C(=O)NC2C[C@H]3CC[C@@H](C2)N3C(=O)CCc2c[nH]c3ccccc23)cn1 (some centres undefined) | i
CC(C)C1c2nccn2CCCN1C(=O)CN1CCCC1=O (centres undefined) | 15.5%
CCC(C)OC(=O)/C(C#N)=C\c1ccc(-c2ccccc2Cl)o1 (centres undefined) | 79.2%
Cc1ccc(NC(=O)c2ncn(-c3ccccc3)n2)cc1Cl | 9.3%
Cc1ccc2c(c1)N(CCC(=O)NCc1ccccc1Cl)C(=O)CO2 | 46.4%
COc1ccc(-c2noc([C@@H]3C[C@@H](O)CN3C3CCCCC3)n2)cc1 | i
C#C[C@H]1CN2CC[C@H]1C[C@@H]2CNS(=O)(=O)c1ccccc1 | i
C=C[C@H]1CN2CC[C@H]1C[C@@H]2CNS(=O)(=O)Cc1ccccc1 | 7.08µM*
O=C(CCn1cncn1)N1CCOC(CC(c2ccccc2)c2ccccc2)C1 (centres undefined) | -9.3%
COc1ccc(CN2Cc3[nH]cnc3C[C@H]2c2nc(-c3ccc(C(F)(F)F)cc3)no2)cc1 | -8.9%
CS(=O)(=O)N1CCC(C2CCN(C(=O)NCc3ccco3)C2)CC1 (centres undefined) | 3.2%
CCOc1ccccc1NC(=O)c1sc2nc(-c3ccc(OC)cc3)ccc2c1N | 16.4%
COc1cccc(C(=O)N2CCC(c3nn(-c4ccc(Cl)cc4)c(=O)[nH]3)CC2)c1 | i
COc1ccc(NC(=O)N2C[C@@H]3C[C@H](C2)c2c(NC(=O)Nc4ccccc4)ccc(=O)n2C3)cc1 | -1.7%
CC(C)Cc1cc(C(=O)N[C@H]2CN(C(=O)N(C)C)C[C@@H]2C2CC2)nc(N)n1 | 8.8%
COc1ccc(NC(=O)CCC2CCCN(C(=O)c3ccccc3SC)C2)cc1Cl (centres undefined) | i
Cc1nc(-c2cccs2)cc([C@H]2CN3CC[C@H]2C[C@@H]3CNC(=O)c2ccccc2)n1 | 7.94µM*
CC(C)N1CCOC[C@H]1c1ncc(-c2ccc(OC(F)(F)F)cc2)[nH]1 | -4.9%[44.1 µM]
CSc1ccc(CCNC(=O)c2ccc(-n3c(C)cc4c3CCC(C)C4)cc2)cc1 (centres undefined) | 42.4%[5.79 µM]
CC1=C[C@@H](CNC(=O)c2ccccc2)[C@H](C(C)C)C[C@H]1Cc1nc2ccc(C)cc2[nH]1 | -0.2%[44.1 µM]
CC(C)NC(=O)O[C@@H]1CC[C@]2(C)C(CC[C@@H](O)[C@H]2CC(=O)NCc2ccco2)[C@]1(C)CO (some centres undefined) | -11.2%
SMILES | Pf Dd2 growth
CC1=C(C(N)=O)C(c2cccc(C)c2)n2nc(-c3ccc(Cl)cc3)nc2N1 (centres undefined) | 3.5%
Fc1ccccc1-c1noc(NCc2ccccc2)n1 | -4.0%
COCCNC(=O)[C@@H]1Cc2cn(Cc3ccccn3)c3cccc(c23)[C@H](CC(C)C)N1 | i
O=C(c1cn2cc(-c3cccs3)n(CC3CC3)c(=O)c2n1)N1CCCC1 | i
CN(CC1CCOC1)S(=O)(=O)c1ccc(F)cc1F (centres undefined) | 2.9%[5.79 µM]
COc1ccc(CCNC(=O)c2ccc3c(c2)nc2n3CCC(C)C2)cc1OC (centres undefined) | 0.5%
Cc1ccc(NC(=O)Cn2nc(Cc3ccncc3)c3ccccc3c2=O)c(Cl)c1 | 5.7%
Cc1nc(CN2Cc3nc(-c4cnn(Cc5ccccc5)c4)ccc3OCC2=O)cs1 | 10µM*
CCOC(=O)/C(C#N)=C/c1ccc(-c2ccccc2)o1 | 5.1%
O=C(NCc1ccc(F)cc1F)C1CCCN(c2cn[nH]c(=O)c2)C1 (centres undefined) | 3.1%
CC1=C(C(=O)OCc2ccccc2)C(c2cccc(Cl)c2Cl)CC(=O)N1 (centres undefined) | 16.7%
O=C(COc1cccc(-c2nnc3n2CCCC3)c1)Nc1ccc(Cl)cc1F | -29.2%
Fc1ccc(C2Cn3nnc(-c4nc(-c5cccc(Cl)c5)no4)c3CO2)cc1 (centres undefined) | 8.0%
CCc1ccccc1N1C(=O)N(CC(=O)c2ccc(OC)cc2)c2ccccc2S1(=O)=O | -29.0%
CCC(=O)N1CCCC(n2c(C)cnc2-c2cccnc2)C1 (centres undefined) | 3.5%
COc1ccc(NC(=O)c2sc3nc(C)c(C(=O)Nc4ccc(C)cc4C)c(-c4ccc(C)o4)c3c2N)cc1 | 8.91µM*
COc1ccc(CNC(=O)[C@@H]2CCC[C@@H](NCC3CC3)CN(C)C(=O)C2)cc1 | -22.3%[44.1 µM]
O=C(Nc1ccc2c(N3CCCC3)ncnc2c1)c1ccc(Cl)cc1 | 2.82µM*
Cc1nc(-c2cccs2)cc([C@H]2CN3CC[C@H]2C[C@@H]3CNC(=O)c2ccc3c(c2)OCO3)n1 | 8.91µM*
COc1ccc2[nH]cc(CCNC(=O)C3(Cc4ccccc4)CCCCC(=O)N3)c2c1 (centres undefined) | 2µM*
COc1ccc(Cl)cc1NC(=O)CCC1CCCN(C(=O)c2ccoc2C)C1 (centres undefined) | 3.98µM*
COc1ccc(-n2nc3c(N4CCCC(C(=O)NCc5cccc(F)c5)C4)nnc(C)c3c2C)cc1 (centres undefined) | 11.2µM*
CC(C)c1nc2c(c(-c3ccc(O)cc3)n1)CN(C(=O)c1ccc(Cl)nc1)CC2 | i
CN(C)c1cc(N2CCCC(N)C2)ncn1 (centres undefined) | -5.3%[5.79 µM]
O=C(NCc1ccco1)c1ccc2c(c1)N(Cc1ccc(Cl)cc1)C(=O)c1ccccc1S2(=O)=O | i
SMILES | Pf Dd2 growth
Cc1ccc(CC(=O)N2CCCN(c3cc(-c4ccc(C)c(C)c4)[nH]n3)CC2)cc1 | -0.4%
O=C1NCCCCCN(Cc2ccc(F)cc2F)[C@H]2CCC[C@@H]12 | i
Cc1cccc(CN2CCC(CNc3ncnc4onc(-c5ccc(Cl)cc5)c34)CC2)c1 | -6.1%
CC(=O)N(C1CC1)C1CCOC2(CCN(C(=O)Nc3ccccc3)CC2)C1 (centres undefined) | i
Cc1ccc(CN2C(=O)NC3(CCN(C(=O)c4ccc(C#N)cc4)CC3)C2=O)cc1 | -0.5%
COc1ccccc1-c1cc([C@H]2CN3CC[C@H]2C[C@@H]3COC(=O)Nc2ccc(C(C)C)cc2)nc(C)n1 | 12.6µM*
COc1ccc(-c2noc([C@@H]3CCCN3C(=O)c3ccsc3)n2)cc1OC | i
O=C(O)C1=NOC2CN(C(=O)c3ccc4c(c3)OCO4)CC12 (centres undefined) | 38.7%
CCN(CC)[C@H]1[C@@H]2OC[C@@H](O2)[C@@H](NCC2CCCCC2)[C@@H]1O | 10µM*
CCc1cc(=O)n(CC(=O)Nc2ccc(F)c(Cl)c2)c(N2CCOCC2)n1 | i
Cc1noc(C)c1S(=O)(=O)N1CCC2(C1)C(=O)Nc1ccccc12 (centres undefined) | 16.1%
CC(C)Cc1cc(C(=O)NCC2(c3ccccc3F)CCCC2)on1 | 6.4%
CC(C)CC(=O)N1CCC(Oc2nccnc2N(C)C)C1 (centres undefined) | 5.0%
COc1ccc(Cl)cc1C(=O)N1CCC2(CC1)NC(=O)N(c1cccc(F)c1)N2 | 10µM*
COc1ccc(CN2C[C@@H]3C(=O)N(Cc4ccc5c(c4)OCO5)C(=O)[C@@H]3C2)cc1OC | -15.4%
